Results on 67 molecules are retold here after PubChem BioAssay AID602481 (Broad Institute, 2012).

“And” between values parts separate entries of the source, which are not always exact repeats. Equal entries are not always repeated. Screen size: about 360,000 compounds; about 340 (0.094%) were called active. No stated cut-off is given here; in the data, active means inhibition above about 40%; inconclusive means no clear call, values can overlap the other calls; inactive means below that. The entries come from a sample that favours actives as a whole. A structure can be active in one record and inactive in another.

In the assay the test system is 7,8-diaminopelargonic acid synthase BioA (Mycobacterium tuberculosis). The assay can be described thus: M. tuberculosis BioA enzyme inhibitors, primary screen, biochemical, plate reader, single point, HTS (AID 602481). Conditions: purified M. tuberculosis BioA enzyme, at 9.99 µM, stronger effect = higher value.
Take `C[C@@H]1CN([C@@H](C)CO)C(=O)c2cc(NC(=O)CCCN(C)C)ccc2O[C@@H](C)CCCCO[C@H]1CN(C)C(=O)Nc1cccc2ccccc12`: the inhibition (as a rule, the drop in the measured response relative to a control, in per cent) was -0.656% (inactive).

Turning to `S=C1NC(c2ccccc2)=NCN1c1ccc(Br)cc1`, the inhibition is 0.0265% (inactive).

For the molecule `Cc1ccccc1S(=O)(=O)N1[C@H](CO)[C@@H](c2ccc(-c3ccccc3)cc2)[C@@H]1C#N`, the inhibition was -1.28% (inactive).

With `CC(C)NC(=O)Nc1cccc2c1O[C@@H](CN(C)Cc1ccc(C(=O)O)cc1)[C@@H](C)CN([C@H](C)CO)C2=O`, the inhibition was -3.95% (inactive).

As for `COc1ccc(-c2ccc3c(c2)[C@@H]2[C@@H](CCN2C(=O)Cc2ccccn2)[C@H](CO)N3C)cc1`, the inhibition was -0.705% (inactive).

In the case of `C[C@@H]1CN([C@@H](C)CO)C(=O)Cc2cc(NC(=O)C3CCCCC3)ccc2O[C@H]1CN(C)C(=O)Nc1ccccc1`, the inhibition was 0.073% (inactive).

Take `O=C(c1cccnc1)N1CC[C@@H]2[C@@H](CO)Nc3ccc(-c4ccccc4)cc3[C@@H]21`: the inhibition was 18.1% (inactive).

Regarding `CN1C(=O)c2cc(NC(=O)c3cccc(F)c3)ccc2OC[C@H]2O[C@@H](CC(=O)NCc3ccccc3Cl)CC[C@@H]21`, the inhibition is 0.94% (inactive).

For `CC(=O)N(C)C[C@@H]1Oc2ncc(C#Cc3ccccn3)cc2C(=O)N([C@@H](C)CO)C[C@@H]1C`, the inhibition was -5.71% (inactive).

On to `Cc1c(OC(C)C(=O)NCC2CCC(C(=O)O)CC2)ccc2c1oc(=O)c1ccccc12` (configuration not stated), for which the inhibition is 43.7% (active).

For `CCNC(=O)C[C@@H]1CC[C@H](NC(=O)C2CCC2)[C@@H](CO)O1`, the inhibition was 0.933% (inactive).

As for `Cc1noc(C)c1S(=O)(=O)N(C)C[C@@H]1Oc2c(NS(=O)(=O)c3cn(C)cn3)cccc2C(=O)N([C@@H](C)CO)C[C@H]1C`, the inhibition is -0.608% (inactive).

With `CC(=O)O[C@]1(C(C)=O)CC[C@H]2[C@@H]3C=C(C)C4=CC(=O)CC[C@]4(C)[C@H]3CC[C@@]21C`, the inhibition is 13.2% (inactive) and 51.3% (active).

As to `O=c1[nH]c(N2CCN(Cc3ccc4c(c3)OCO4)CC2)nc2c1CCCC2`, the inhibition was 71.1% (active).

As for `COc1ccc(C(=O)N(C)Cc2ccc(OC)c(OC)c2OC)cc1S(=O)(=O)N1CCOCC1`, the inhibition was -0.32% (inactive).

Regarding `COc1ccc(S(=O)(=O)N(C)C[C@H]2OCCCC[C@H](C)Oc3ccc(NS(=O)(=O)c4c(C)noc4C)cc3C(=O)N([C@@H](C)CO)C[C@@H]2C)cc1`, the inhibition was -0.18% (inactive).

Regarding `C[C@@H]1CN([C@H](C)CO)C(=O)c2cc(NC(=O)NC3CCCCC3)ccc2O[C@@H](C)CCCCO[C@H]1CN(C)S(C)(=O)=O`, the inhibition was 1.27% (inactive).

On to `C=C(C)CSc1nc(N)c2c3c(sc2n1)CCC3`, for which the inhibition is 54.5% (active).

Turning to `O=C(c1ccncc1)N1CC[C@@H]2[C@H]1c1cc(Br)ccc1N[C@@H]2CO`, the inhibition is 104% (active).

On to `C[C@@H]1CN([C@H](C)CO)C(=O)Cc2cc(NS(=O)(=O)c3ccc(F)cc3)ccc2O[C@@H]1CN(C)S(=O)(=O)c1ccc(F)cc1`, for which the inhibition is 4.14% (inactive).

For the molecule `CC(=O)N1[C@H](C(=O)N(C)C)[C@@H](CO)[C@@H]2Cn3c(ccc(-c4ccccc4)c3=O)[C@@H]21`, the inhibition is -1.69% (inactive).

Regarding `CCC(=O)Nc1ccc2c(c1)OC[C@@H](C)N(Cc1ccccn1)C[C@H](C)[C@@H](OC)CN(C)C2=O`, the inhibition was 0.9% (inactive).

Consider `CC(C)C#Cc1cnc2c(c1)C(=O)N([C@@H](C)CO)C[C@@H](C)[C@@H](CN(C)C(=O)CN1CCOCC1)O2`, for which the inhibition is -1.21% (inactive).

In the case of `Cc1n[nH]c(=O)n1-c1ccc(Oc2ccccc2)cc1`, the inhibition was -2.98% (inactive).

With `CCC(=O)Nc1ccc2c(c1)C(=O)N(C)C[C@H](OC)[C@H](C)CN(C(=O)c1ccccn1)[C@@H](C)CO2`, the inhibition is -2.41% (inactive).

As for `CC(C)NC(=O)N(C)C[C@@H]1Oc2ccc(NC(=O)C3CC3)cc2C(=O)N([C@@H](C)CO)C[C@H]1C`, the inhibition is -0.507% (inactive).

As to `COc1ccc(S(=O)(=O)N(C)C[C@@H]2OCCCC[C@H](C)Oc3ccc(NC(=O)Nc4ccccc4)cc3C(=O)N([C@H](C)CO)C[C@H]2C)cc1`, the inhibition is -0.37% (inactive).

Consider `CO[C@H]1CN(C)C(=O)c2ccc(NS(=O)(=O)c3cn(C)cn3)cc2OC[C@H](C)N(C)C[C@H]1C`, for which the inhibition is -1.67% (inactive).

`Cc1noc(C)c1S(=O)(=O)Nc1ccc2c(c1)C(=O)N([C@H](C)CO)C[C@H](C)[C@H](CN(C)C(=O)NC1CCCCC1)OCCCC[C@H](C)O2`: the inhibition is -0.981% (inactive).

With `O=C(C[C@@H]1C[C@@H]2c3cc(NC(=O)C4CCC4)ccc3O[C@@H]2[C@@H](CO)O1)NCc1ccccc1`, the inhibition was -1.79% (inactive).

Take `CCCN1[C@H](C(=O)N2CCOCC2)[C@@H](CO)[C@@H]2Cn3c(ccc(/C=C/c4ccccc4)c3=O)[C@@H]21`: the inhibition was -3.1% (inactive).

In the case of `C[C@H]1CN([C@@H](C)CO)C(=O)c2cc(Br)cnc2O[C@H]1CN(C)CC1CCCC1`, the inhibition is -0.484% (inactive).

With `C[C@@H]1CN([C@@H](C)CO)C(=O)c2cc(NS(=O)(=O)c3cn(C)cn3)ccc2O[C@@H](C)CCCCO[C@H]1CN(C)S(=O)(=O)c1cccs1`, the inhibition was 0.052% (inactive).

In the case of `CC(=O)c1ccc(N2CCN(C(=O)c3ccc4nc[nH]c4c3)CC2)cc1`, the inhibition is 57% (active).

`CCCc1cn(CC[C@@H]2CC[C@@H](NC(=O)CCN3CCCCC3)[C@H](CO)O2)nn1`: the inhibition is -2.51% (inactive).

As to `C[C@@H]1CN([C@@H](C)CO)C(=O)c2cccc(NC(=O)c3ccc(-c4nccs4)cc3)c2O[C@@H]1CN(C)S(=O)(=O)c1ccccc1`, the inhibition was -1.38% (inactive).

Take `C[C@@H]1CN([C@@H](C)CO)C(=O)Cc2cc(NC(=O)CCCCCC(=O)Nc3ccccc3N)ccc2O[C@H]1CN(C)Cc1ccc(Cl)c(Cl)c1`: the inhibition is -3.74% (inactive).

`C[C@@H]1CCCCO[C@H](CN(C)S(=O)(=O)c2cn(C)cn2)[C@@H](C)CN([C@@H](C)CO)C(=O)c2cc(NC(=O)CCC(F)(F)F)ccc2O1`: the inhibition is -0.672% (inactive).

Turning to `C[C@@H](NC(=O)C[C@H]1C=C[C@H](NC(=O)C2CCOCC2)[C@H](CO)O1)c1ccccc1`, the inhibition is 1.84% (inactive).

As to `CCC(=O)N1C[C@@H](C)[C@@H](OC)CN(C)C(=O)c2ccc(NC(=O)C3CCCCC3)cc2OC[C@H]1C`, the inhibition is -0.504% (inactive).

For the molecule `Cc1ccc(S(=O)(=O)N(C)C[C@@H]2Oc3c(NC(=O)C4CC4)cccc3C(=O)N([C@H](C)CO)C[C@@H]2C)cc1`, the inhibition is -0.903% (inactive).

With `CN1[C@@H]2CN(C(=O)C3CCCCC3)c3ccccc3[C@@H]2[C@@H]1CO`, the inhibition is 5.87% (inactive).

For `CCC(=O)Nc1ccc2c(c1)C(=O)N(C)[C@@H]1CC[C@H](CC(=O)NCc3ccccc3)O[C@H]1CO2`, the inhibition was -0.647% (inactive).

In the case of `O=C(C[C@H]1C[C@@H]2c3cc(NC(=O)CC4CC4)ccc3O[C@@H]2[C@@H](CO)O1)NCc1cc(F)ccc1F`, the inhibition is -0.019% (inactive).

On to `O=C(NCC1CC1)[C@@H]1[C@@H](CO)[C@@H]2Cn3c(ccc(-c4ccccc4)c3=O)[C@H]1N2Cc1nccs1`, for which the inhibition was 0.617% (inactive).

Consider `O=C(C[C@@H]1C[C@H]2c3cc(NC(=O)CC4CC4)ccc3O[C@H]2[C@@H](CO)O1)NCc1ccc2c(c1)OCO2`, for which the inhibition was -1.7% (inactive).

For `COCCN(C[C@H]1[C@H](c2ccccc2)[C@@H](CO)N1C(C)=O)C(=O)c1cccnc1`, the inhibition is 4.64% (inactive).

Take `CN(C)CC(=O)Nc1ccc2c(c1)[C@@H]1C[C@H](CC(=O)NCC3CC3)O[C@@H](CO)[C@@H]1O2`: the inhibition is -1.45% (inactive).

Consider `C[C@@H]1CCCCO[C@@H](CN(C)C(=O)Nc2ccc3c(c2)OCO3)[C@H](C)CN([C@H](C)CO)C(=O)c2cc(NC(=O)CCCN(C)C)ccc2O1`, for which the inhibition was 1.19% (inactive).

Take `CC(C)(C)S(=O)N1Cc2cc(C(=O)O)nc(-c3cccc(-c4cc5ccccc5o4)c3)c2[C@@H]1CCO` (some centres not stated): the inhibition was -0.446% (inactive).

In the case of `CCOC(=O)N1CCN(Cc2nc3c(c(=O)n(C)c(=O)n3C)n2Cc2ccccc2)CC1`, the inhibition is 4.21% (inactive).

On to `CN(C)CC(=O)N1[C@H](C(=O)NC2CCC2)[C@@H](CO)[C@@H]2Cn3c(ccc(-c4ccc(F)cc4)c3=O)[C@@H]21`, for which the inhibition was -3.07% (inactive).

Regarding `Cc1ccc(S(=O)(=O)Nc2ccc3c(c2)CC(=O)N([C@@H](C)CO)C[C@H](C)[C@H](CN(C)Cc2ccc(C(=O)Nc4ccccc4N)cc2)O3)cc1`, the inhibition is -1.91% (inactive).

As for `CC(C)CC#Cc1cnc2c(c1)C(=O)N([C@@H](C)CO)C[C@H](C)[C@@H](CN(C)Cc1ccccc1C(=O)O)O2`, the inhibition is -0.715% (inactive).

For `O=C(Cn1cc2c(n1)CCCCC2)NCCN1CCOCC1`, the inhibition was 1.9% (inactive).

On to `CCCN(C)C[C@@H]1Oc2ncc(C#CC3CC3)cc2C(=O)N([C@H](C)CO)C[C@H]1C`, for which the inhibition is -2.63% (inactive).

Consider `CN1c2ccc(-c3cccc(C#N)c3)cc2[C@@H]2[C@@H](CCN2C(=O)C2CCC2)[C@@H]1CO`, for which the inhibition was 1.18% (inactive).

Consider `CO[C@@H]1CN(C)C(=O)c2cc(NC(=O)c3cnccn3)ccc2OC[C@@H](C)N(C(=O)C2CC2)C[C@@H]1C`, for which the inhibition was 9.9% (inactive).

In the case of `CN(C)C(=O)c1cccc(-c2ccc3c(c2)[C@H]2[C@H](CCN2C(=O)c2cccnc2)[C@H](CO)N3)c1`, the inhibition is 19.8% (inactive).

Turning to `C[C@H](CO)N1C[C@H](C)[C@H](CN(C)S(=O)(=O)c2ccc(C#N)cc2)Oc2ncc(-c3cccc(F)c3)cc2C1=O`, the inhibition was 4.36% (inactive).

With `Cn1nccc1/C=N\NC(=O)c1ccc(Cl)cc1`, the inhibition was 69.1% (active).

In the case of `CO[C@@H](CN(C)S(=O)(=O)c1ccc(C)cc1)[C@@H](C)CN([C@@H](C)CO)S(=O)(=O)c1cccc(Cl)c1`, the inhibition was -0.469% (inactive).

As for `O=S(=O)(N[C@@H]1CC[C@H](CCn2cc(-c3ccccc3F)nn2)O[C@H]1CO)c1ccc(F)cc1`, the inhibition is 1.57% (inactive).

As to `CC(=O)N[C@@H]1C=C[C@H](CC(=O)NCC2CCCCC2)O[C@H]1CO`, the inhibition is -0.006% (inactive).

Turning to `CC(C)Oc1ccc(CCc2n[nH]c(=S)n2Cc2ccccc2)cc1`, the inhibition was 0.782% (inactive).

On to `C=CCn1c(SCc2c(C(=O)OC)sc(N)c2C(=O)OC)nnc1-c1ccc(Cl)cc1`, for which the inhibition was 51.8% (active).

On to `CCC(=O)N1[C@H](C(=O)NCc2ccc(F)cc2)[C@@H](CO)[C@@H]2Cn3c(ccc(C4=CCCCC4)c3=O)[C@@H]21`, for which the inhibition is -2.21% (inactive).
